The record followed here is PubChem BioAssay.

As usually defined, the viability is a read-out of living cells in per cent, often relative to untreated cells.

The first assay can be described thus: MRP1 drug-resistance reversers in H69AR cells – cell-based, doxorubicin co-treatment, pilot screen (AID 601). Particulars: H69AR cells + 2 uM doxorubicin, CellTiter-Glo, 72 h; measured here: viability with 2 uM doxorubicin; at 10 µM; stronger effect = lower value. A general note: Cellular ATP, detected with luciferase, serves as a proxy for viable cell number.
On to `O=C(CNC1CCCCCC1)Nc1ccc(S(=O)(=O)NC2CC2)cc1`, for which the viability worked out at 87.9%.

For `Cn1c2c(c(=O)n(C)c1=O)C(c1cccc(Br)c1)C1C(=O)c3ccccc3C1=N2` (configuration not stated), the viability was found to be 35.4%.

As for `CC(C)Nc1ncnc2c1cnn2-c1ccccc1`, the viability was 90.5%.

For `CN(C)/C=C(\C#N)c1nc2ccccc2[nH]1`, the viability worked out at 77%.

Turning to `Oc1ccc2[nH]cnc2c1CN1CCCCC1`, the viability was 92.5%.

Regarding `COc1ccc(S(=O)(=O)C(C#N)c2nc3ccccc3nc2N2CCCC(C)C2)cc1` (configuration not stated), the viability was 86%.

`Cc1ccc(S(=O)(=O)N(CC(=O)NCc2ccco2)Cc2ccccc2F)cc1`: the viability stood at 85.5%.

`COc1ccc(C(=O)NCc2ccccc2OC)cc1`: the viability was found to be 95.8%.

In the case of `CN(C)CCN1C(=O)c2oc3ccc(Cl)cc3c(=O)c2C1c1cccc(Br)c1` (configuration not stated), the viability turned out to be 74.2%.

For the compound `CCOC(=O)Nc1ccc(OC)cc1S(=O)(=O)N1CCCCC1`, the viability stood at 81.3%.

As to `CCOC(=O)CSc1nnc([C@H](CC(C)C)NC(=O)OC(C)(C)C)o1`, the viability came out at 95.5%.

As to `O=C(CSc1nnc(-c2ccccc2)c(-c2ccccc2)n1)N1CCOCC1`, the viability was determined as 72.5%.

For the compound `CCOC(=O)C(C)Sc1nc2c(cnn2-c2ccc(C)cc2)c(=O)[nH]1` (configuration not stated), the viability is 72.6%.

For the compound `O=c1c2ccccc2nnn1CSc1nnc2sc3ccccc3n12`, the viability was 67.7%.

Consider `COc1ncnc2c1N=C1CC(C)(C)CC(N)=C1S2`, for which the viability was 82.8%.

For `CCc1ccc(CNCc2cccnc2)cc1`, the viability stood at 85.4%.

Regarding `O=C(NC1CCN(Cc2nnnn2CCc2ccccc2)CC1)c1ccccc1F`, the viability turned out to be 98.3%.

Consider `COc1ccc(C(=O)N(CCCO)Cc2cc3c(C)ccc(C)c3[nH]c2=O)cc1OC`, for which the viability is 82.9%.

`Nc1cc(-c2ccccc2)ccc1O`: the viability was 60.9%.

In the case of `Cc1cc(NC(=O)COc2cccc3cccnc23)no1`, the viability was found to be 79.5%.

Turning to `Cc1cc(Br)ccc1NC(=O)CNC(=O)CSc1n[nH]c(N)n1`, the viability amounted to 87.3%.

On to `CC(=O)NCCOc1cccc(OCCNC(C)=O)c1`, for which the viability came to 91.7%.

Staying with this assay, now noted: H69AR cells, CellTiter-Glo, 72 h; compound alone cytotoxicity; at 10 µM.
For the compound `C=C(c1cccc2ccccc12)P(=O)(O)O`, the viability was determined as 92.9%.

Turning to `COc1cc(NC(=O)c2cc(CC(C)C)on2)c(OC)cc1Cl`, the viability was 88.9%.

Turning to `COc1ccccc1-n1c(SCC(N)=O)nnc1-c1ccccc1`, the viability is 87.7%.

Take `Cc1coc2cc3oc(=O)c4c(c3cc12)CCC4`: the viability came to 104%.

Consider `COc1ccc(NC(=O)CN2CCN(S(=O)(=O)c3ccc(Cl)cc3)CC2)cc1`, for which the viability came out at 81.8%.

`COc1cc(-c2nc(S(=O)(=O)c3ccccc3)c(N3CCOCC3)o2)cc(OC)c1OC`: the viability came to 87.1%.

`CCC(C)(C)NC(=O)C(OC(=O)c1ccco1)c1ccccc1OC` (configuration not stated): the viability stood at 106%.

For `COc1ccc(-n2nnc3c(=O)n(C/C=C/c4ccccc4)cnc32)cc1`, the viability is 86.1%.

Take `Cc1ccc(S(=O)(=O)N2CCOCC2)cc1C(=O)Nc1ccccn1`: the viability was 93.8%.

Turning to `CCOc1ccccc1NC(=O)NC1CCN(CC(=O)Nc2ccc3c(c2)OCCO3)CC1`, the viability was 86.8%.

For the compound `O=C(CCNS(=O)(=O)c1ccc(Cl)cc1)NCc1ccccn1`, the viability is 89.7%.

Consider `COCCNC(=O)CSc1nc(-c2ccc(OC)c(OC)c2)cc(C(F)(F)F)n1`, for which the viability worked out at 89%.

Regarding `CCOc1ccc2ccccc2c1/C=N/n1cncn1`, the viability is 92.3%.

For the compound `CCOC(=O)C1CCCN(C(=O)c2cc(=O)c3ccccc3o2)C1` (configuration not stated), the viability turned out to be 97.3%.

For `COc1ccc(CN(C(=O)c2oc3ccccc3c2C)C2CCS(=O)(=O)C2)cc1` (configuration not stated), the viability was 90.5%.

With `COC(=O)CCc1c(C)c(C#N)c2nc3ccccc3n2c1N1CCCC1`, the viability was determined as 73.2%.

Turning to `COC(=O)c1ccccc1NC(=O)c1noc2c1CCC2`, the viability came to 74.8%.

With `Cc1ccc(S(=O)(=O)NCC(=O)N(CC(=O)NC2CCCCC2)Cc2ccco2)cc1`, the viability came to 93.9%.

`O=C(CNC1CCCCCC1)Nc1ccc(S(=O)(=O)NC2CC2)cc1`: the viability amounted to 93.7%.

With `Cn1c2c(c(=O)n(C)c1=O)C(c1cccc(Br)c1)C1C(=O)c3ccccc3C1=N2` (configuration not stated), the viability was found to be 40.6%.

On to `CC(C)Nc1ncnc2c1cnn2-c1ccccc1`, for which the viability worked out at 94.7%.

As for `CN(C)/C=C(\C#N)c1nc2ccccc2[nH]1`, the viability came to 98%.

In the case of `Oc1ccc2[nH]cnc2c1CN1CCCCC1`, the viability was 99.7%.

Turning to `COc1ccc(S(=O)(=O)C(C#N)c2nc3ccccc3nc2N2CCCC(C)C2)cc1` (configuration not stated), the viability came to 75.5%.

Consider `Cc1ccc(S(=O)(=O)N(CC(=O)NCc2ccco2)Cc2ccccc2F)cc1`, for which the viability worked out at 107%.

For the compound `COc1ccc(C(=O)NCc2ccccc2OC)cc1`, the viability came to 105%.

Take `CN(C)CCN1C(=O)c2oc3ccc(Cl)cc3c(=O)c2C1c1cccc(Br)c1` (configuration not stated): the viability was found to be 77.1%.

As for `CCOC(=O)Nc1ccc(OC)cc1S(=O)(=O)N1CCCCC1`, the viability was found to be 99%.

Consider `CCOC(=O)CSc1nnc([C@H](CC(C)C)NC(=O)OC(C)(C)C)o1`, for which the viability was 94.6%.

Regarding `O=C(CSc1nnc(-c2ccccc2)c(-c2ccccc2)n1)N1CCOCC1`, the viability was 85.3%.

Take `CCOC(=O)C(C)Sc1nc2c(cnn2-c2ccc(C)cc2)c(=O)[nH]1` (configuration not stated): the viability stood at 14.4%.

On to `O=c1c2ccccc2nnn1CSc1nnc2sc3ccccc3n12`, for which the viability stood at 77.5%.

For `COc1ncnc2c1N=C1CC(C)(C)CC(N)=C1S2`, the viability stood at 87.5%.

With `CCc1ccc(CNCc2cccnc2)cc1`, the viability came out at 92.4%.

As for `O=C(NC1CCN(Cc2nnnn2CCc2ccccc2)CC1)c1ccccc1F`, the viability is 86.5%.

Consider `COc1ccc(C(=O)N(CCCO)Cc2cc3c(C)ccc(C)c3[nH]c2=O)cc1OC`, for which the viability was determined as 95.1%.

As for `Nc1cc(-c2ccccc2)ccc1O`, the viability came to 73%.

Take `Cc1cc(NC(=O)COc2cccc3cccnc23)no1`: the viability came out at 81%.

As for `Cc1cc(Br)ccc1NC(=O)CNC(=O)CSc1n[nH]c(N)n1`, the viability is 104%.

With `CC(=O)NCCOc1cccc(OCCNC(C)=O)c1`, the viability was determined as 86.3%.
